# Unmarked numbers belong to inactive results. Results filed as inconclusive are left out. Active and inactive are the calls of the source. Unless noted, calls come from the whole dose curve; as a rule, active = well fitted curve in the direction sought with a large enough effect; inconclusive = small, poorly fitted or top-dose-only effect, or another doubt; inactive = no such curve, though single readings can be large; an effect the other way counts as inactive or inconclusive.
# Assays:
# [1] = target: Cytochrome P450 3A4 (Homo sapiens) (UniProt P08684); test: qHTS for inhibitors of CYP3A4 against the NCATS DSHEA and TCM libraries (AID 1919971);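 note: % is set by controls: 0 for no effect and ±100 for the full control effect; inhibition lowers luminescence from luciferin made by CYP3A4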
# Summary of the method: (§1)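 Concentration-response screening with isoform-matched pro-luciferin substrates. The CYP reaction was initiated by NADPH regenerating solution and ran 30-45 min in darkness at room temperature.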
# [2] = target: Cytochrome P450 2D6 (Homo sapiens) (UniProt P10635); test: qHTS for inhibitors of CYP2D6 against the NCATS DSHEA and TCM libraries (AID 1919972); note: % is set by controls: 0 for no effect and ±100 for the full control effect
# Summary of the method: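 CYP2D6 enzyme with pro-luciferin substrate in manufacturer buffer (typically 100 mM KPO4), preincubated 15 min RT with substances (most at 19.5 nM upward); NADPH regeneration system (1x) started 30–45 min RT reaction; P450-Glo luminescence read after 30 min; quinidine as intraplate control.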
# [3] = target: Cytochrome P450 2C9 (Homo sapiens) (UniProt P11712); test: qHTS for inhibitors of CYP2C9 against the NCATS DSHEA and TCM libraries (AID 1919973);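 note: luminogenic pro-luciferin CYP2C9 substrate turned into luciferin with NADPH regeneration; % is set by controls: 0 for no effect and ±100 for the full control effect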
# Summary of the method: as §1
# [4] = target: Cytochrome P450 2C19 (Homo sapiens) (UniProt P33261); test: qHTS for inhibitors of CYP2C19 against the NCATS DSHEA and TCM libraries (AID 1919974);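 note: luminescence from luciferin released by CYP2C19 oxidation of a pro-luciferin substrate; % is set by controls: 0 for no effect and ±100 for the full control effect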
# Summary of the method: as §1
# [5] = KB-3-1 P-gp reporter qHTS against the NCATS DSHEA and TCM libraries (AID 1919975); note: 0% is about no effect
# Summary of the method: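 72 h exposure of KB-3-1 cells (DMEM, 10% FBS) to DSHEA/TCM samples, concentration-response; cell viability measured as CellTiter-Glo luminescence after 30 min at room temperature.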
# [6] = target: Cytochrome P450 1A2 (Homo sapiens) (UniProt P05177); test: qHTS for inhibitors of CYPIA2 against the NCATS DSHEA and TCM libraries (AID 1919976);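 note: light from luciferin formed by CYP1A2 from a pro-luciferin substrate; % is set by controls: 0 for no effect and ±100 for the full control effect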
# Summary of the method: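 Enzyme and pro-luciferin substrate, or substrate alone as no-enzyme background, are pre-incubated with test samples for 15 min at room temperature. NADPH regeneration system (1x final) initiates a 30-45 min dark reaction; luciferase detection reagent follows before luminescence reading.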
# [7] = qHTS Counterscreen for compound interference against the NCATS DSHEA and TCM libraries (AID 1919978); details: firefly luciferase detection reagent interference, luminescence; note: % of control where 0% means no effect
# Summary of the method: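 Read-out is luminescence after 30 min at RT with luciferin detection reagent. Before that, compounds (19.5 nM to 39.8 uM final) sat 15 min at RT with 1 uM D-luciferin or 100 mM potassium phosphate buffer. PTC124 served as intraplate control.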
# [8] = Dual reporter qHTS for agonist of Pregnane X Receptor (hPXR) against the NCATS DSHEA and TCM libraries: Fluorescence readout (AID 1920058); note: 0% is about no effect
# Summary of the method: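 Cells were plated at 2000 per well and allowed to attach for 5 h. Test substances were pinned in and incubated roughly 24 h. CellTiter-Fluor was then added and fluorescence measured after 1 h.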
# [9] = target: Nuclear receptor subfamily 1 group I member 2 (Homo sapiens) (UniProt O75469); test: Dual reporter qHTS for agonist of Pregnane X Receptor (hPXR) against the NCATS DSHEA and TCM libraries: Luminescence readout (AID 1920059); note: 0% is about no effect
# Summary of the method: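 Luminescent PXR reporter read (ONE-Glo) after a CellTiter-Fluor viability read, following 24 h, 37C treatment of HepG2 cells stably carrying hPXR-Luc.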
# [10] = Dual reporter qHTS for antagonist of Pregnane X Receptor (hPXR) against the NCATS DSHEA and TCM libraries: Fluorescence Readout (AID 1920061); note: 0% is about no effect
# Summary of the method: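 hPXR-Luc HepG2 cells exposed 24 h at 37 C to compounds with 2 uM rifampicin in antagonist mode; luciferase luminescence measured by ONE-Glo, with CellTiter-Fluor viability read beforehand.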
# [11] = qHTS drug screen for cell cycle checkpoint inhibitors in PARPi-resistant BRCA-mutant ovarian cancer cell lines. (AID 1963452; calls by dose curve; note: potency is the fitted concentration of half-maximal effect); details: PEO1/OlaR viability, CellTiter-Glo luminescence, 96 h; for Z-AUC: active compounds read low
# Summary of the method: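 PEO1, PEO4 and PEO1/OlaR ovarian cancer cells, 600 per well, exposed 96 h at 37C to a dilution series. Viability read by CellTiter-Glo luminescence, normalized to DMSO and empty wells; activity summarized as Z-AUC.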
# [12] = qHTS profiling for inhibitors of Plasmodium falciparum proliferation (AID 504749); note: potency is the fitted concentration of half-maximal effect;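 for activity, negative = inhibition: 0% = DMSO vehicle and full inhibition = artemisinin control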; for all read-outs here: nearly all actives have a fitted effect of over 60% in size; details: P. falciparum in erythrocytes, SYBR Green DNA, 72 h; for activity, negative = inhibition: at 28.7 µM (top of the series)
# Summary of the method: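 SYBR Green fluorescence of parasite DNA, read after lysis and overnight dark incubation, measured growth over 72 h in erythrocyte culture at 0.3% parasitemia and 2.5% hematocrit. Data normalised to DMSO and 0.29 uM artemisinin, with plate-drift correction.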
# Chain of Cytochrome P450 2D6 (Homo sapiens) (P10635 whole entry, looked up): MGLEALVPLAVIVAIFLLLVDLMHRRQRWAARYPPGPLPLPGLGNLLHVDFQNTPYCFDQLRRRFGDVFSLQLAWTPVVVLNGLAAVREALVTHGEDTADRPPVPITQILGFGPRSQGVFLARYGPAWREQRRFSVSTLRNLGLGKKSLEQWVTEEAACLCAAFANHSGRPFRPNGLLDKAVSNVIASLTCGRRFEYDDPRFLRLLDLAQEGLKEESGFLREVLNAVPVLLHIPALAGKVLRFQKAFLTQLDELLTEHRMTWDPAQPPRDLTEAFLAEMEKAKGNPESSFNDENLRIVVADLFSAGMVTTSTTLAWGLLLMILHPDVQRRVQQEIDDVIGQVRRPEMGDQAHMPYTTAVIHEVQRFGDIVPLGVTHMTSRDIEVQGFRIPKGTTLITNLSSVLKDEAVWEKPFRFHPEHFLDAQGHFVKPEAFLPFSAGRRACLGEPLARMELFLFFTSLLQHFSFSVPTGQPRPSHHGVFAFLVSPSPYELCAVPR
# Chain of Cytochrome P450 3A4 (Homo sapiens) (P08684 whole entry, looked up, canonical isoform): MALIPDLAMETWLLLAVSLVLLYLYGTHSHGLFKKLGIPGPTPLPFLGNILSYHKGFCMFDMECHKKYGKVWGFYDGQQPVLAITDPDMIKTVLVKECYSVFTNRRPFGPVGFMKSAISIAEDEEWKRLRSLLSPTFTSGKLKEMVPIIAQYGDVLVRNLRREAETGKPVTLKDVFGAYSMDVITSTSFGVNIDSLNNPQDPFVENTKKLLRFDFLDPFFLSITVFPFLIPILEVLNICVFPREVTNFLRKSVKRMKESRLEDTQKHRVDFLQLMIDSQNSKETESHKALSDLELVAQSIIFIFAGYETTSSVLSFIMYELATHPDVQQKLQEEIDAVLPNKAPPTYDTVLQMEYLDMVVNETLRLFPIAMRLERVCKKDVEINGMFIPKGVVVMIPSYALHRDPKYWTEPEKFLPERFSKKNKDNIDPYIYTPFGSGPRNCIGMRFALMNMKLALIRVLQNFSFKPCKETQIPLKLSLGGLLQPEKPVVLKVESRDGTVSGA
# Chain of Cytochrome P450 1A2 (Homo sapiens) (P05177 whole entry, looked up): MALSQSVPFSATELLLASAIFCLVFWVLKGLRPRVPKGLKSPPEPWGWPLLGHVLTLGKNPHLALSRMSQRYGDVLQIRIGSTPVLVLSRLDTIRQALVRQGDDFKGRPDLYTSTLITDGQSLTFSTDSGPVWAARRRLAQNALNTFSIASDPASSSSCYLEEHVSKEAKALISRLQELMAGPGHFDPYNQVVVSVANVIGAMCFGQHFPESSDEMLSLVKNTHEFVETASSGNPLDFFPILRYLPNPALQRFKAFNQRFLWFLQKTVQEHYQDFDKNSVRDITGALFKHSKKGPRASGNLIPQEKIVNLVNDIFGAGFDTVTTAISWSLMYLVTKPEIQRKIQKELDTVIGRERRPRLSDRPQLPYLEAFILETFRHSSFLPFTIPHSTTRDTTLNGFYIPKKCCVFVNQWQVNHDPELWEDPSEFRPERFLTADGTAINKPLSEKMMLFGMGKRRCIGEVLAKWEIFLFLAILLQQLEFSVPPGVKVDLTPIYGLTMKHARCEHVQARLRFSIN
# Chain of Nuclear receptor subfamily 1 group I member 2 (Homo sapiens) (O75469 whole entry, looked up): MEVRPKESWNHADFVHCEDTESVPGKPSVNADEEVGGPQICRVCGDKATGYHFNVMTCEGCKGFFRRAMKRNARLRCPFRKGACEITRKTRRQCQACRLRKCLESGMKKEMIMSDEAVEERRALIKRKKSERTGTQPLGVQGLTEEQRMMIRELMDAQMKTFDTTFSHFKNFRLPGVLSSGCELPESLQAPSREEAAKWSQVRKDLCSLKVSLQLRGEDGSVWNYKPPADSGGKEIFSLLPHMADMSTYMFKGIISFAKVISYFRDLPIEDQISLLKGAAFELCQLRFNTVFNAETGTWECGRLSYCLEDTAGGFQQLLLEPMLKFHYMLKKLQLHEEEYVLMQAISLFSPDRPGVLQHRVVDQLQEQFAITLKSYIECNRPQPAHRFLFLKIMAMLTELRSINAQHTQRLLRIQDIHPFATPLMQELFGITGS
# Chain of Cytochrome P450 2C19 (Homo sapiens) (P33261 whole entry, looked up): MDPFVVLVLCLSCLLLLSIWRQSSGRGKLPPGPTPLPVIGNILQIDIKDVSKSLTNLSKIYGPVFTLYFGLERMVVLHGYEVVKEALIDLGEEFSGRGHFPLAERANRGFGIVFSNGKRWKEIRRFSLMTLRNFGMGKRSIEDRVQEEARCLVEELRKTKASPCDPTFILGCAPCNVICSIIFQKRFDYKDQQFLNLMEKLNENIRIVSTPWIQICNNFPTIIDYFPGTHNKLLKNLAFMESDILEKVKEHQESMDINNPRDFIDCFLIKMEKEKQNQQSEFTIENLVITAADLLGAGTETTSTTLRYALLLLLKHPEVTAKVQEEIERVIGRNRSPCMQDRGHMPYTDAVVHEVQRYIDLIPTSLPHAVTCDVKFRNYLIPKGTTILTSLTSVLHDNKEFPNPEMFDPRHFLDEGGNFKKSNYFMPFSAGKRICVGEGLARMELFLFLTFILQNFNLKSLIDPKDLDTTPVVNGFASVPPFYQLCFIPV
# Chain of Cytochrome P450 2C9 (Homo sapiens) (P11712 whole entry, looked up): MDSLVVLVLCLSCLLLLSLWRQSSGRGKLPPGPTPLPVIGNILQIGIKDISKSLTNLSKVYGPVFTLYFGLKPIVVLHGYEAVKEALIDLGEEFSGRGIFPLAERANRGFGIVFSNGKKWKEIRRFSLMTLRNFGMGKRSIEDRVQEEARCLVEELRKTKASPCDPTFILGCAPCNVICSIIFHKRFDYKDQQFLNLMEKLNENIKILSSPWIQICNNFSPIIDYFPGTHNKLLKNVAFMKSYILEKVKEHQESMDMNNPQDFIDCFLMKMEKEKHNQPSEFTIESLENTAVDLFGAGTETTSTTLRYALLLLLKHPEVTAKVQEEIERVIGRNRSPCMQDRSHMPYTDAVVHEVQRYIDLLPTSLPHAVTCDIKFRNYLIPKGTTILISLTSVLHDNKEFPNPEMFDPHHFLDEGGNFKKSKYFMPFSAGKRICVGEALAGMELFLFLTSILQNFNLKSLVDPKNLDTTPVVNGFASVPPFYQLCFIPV
compound,measurement,setting,value
Oc1cc(O)c2c(c1)OC(c1ccc(O)c(O)c1)C(O)C2 (configuration not stated),outcome,[1],inactive
same,outcome,[2],inactive
same,Potency,[3],inactive
same,Potency,[4],inactive
same,outcome,[5],inactive
same,outcome,[6],inactive
same,max response,[7],0.755%
same,outcome,[8],inactive
same,outcome,[9],inactive
same,outcome,[10],inactive
COc1cc2c(cc1O)CCN[C@]21CS[C@@H]2c3c(OC(C)=O)c(C)c4c(c3[C@H](COC1=O)N1[C@@H]2[C@H]2c3c(cc(C)c(OC)c3O)C[C@@H]([C@@H]1O)N2C)OCO4,Potency,[11],39.9 nM (active)
C=Cc1cc(O)cc2nc(-c3ccc(O)c(F)c3)oc12,Z-AUC,[11],0.0399
O=C(O)c1cnn(-c2nc3cc(OC(F)(F)F)c(Cl)cc3[nH]2)c1,Z-AUC,[11],0.292
O=C(Nc1cccc(C(F)(F)F)c1)c1cc(Br)cc(Br)c1O,Potency,[12]; parasite line B,10000 nM (active)
CCCCC/C=C\C/C=C\CCCCCCCC(=O)O,"activity, negative = inhibition",[12]; parasite line A,6.83%
same,"activity, negative = inhibition",[12]; parasite line B,5.9%
CCCCCCC(O)C/C=C/CCCCCCCC(=O)O (configuration not stated),"activity, negative = inhibition",[12]; parasite line A,-1.16%
same,"activity, negative = inhibition",[12]; parasite line B,3.04%
C[C@H]1C[C@H]2[C@@H]3CCC4=CC(=O)C=C[C@]4(C)[C@@]3(F)[C@@H](O)C[C@]2(C)[C@@]1(O)C(=O)CO,"activity, negative = inhibition",[12]; parasite line A,15.5%
same,"activity, negative = inhibition",[12]; parasite line B,5.52%
CCCC(=O)O[C@]1(C(=O)CCl)[C@H](C)C[C@@H]2[C@H]3CCC4=CC(=O)C=C[C@]4(C)[C@@]3(F)C(=O)C[C@@]21C,Potency,[12]; parasite line A,1410 nM (active)
same,Potency,[12]; parasite line B,2240 nM (active)
Cc1ccccc1OCC(O)CNCCOc1ccc(C(N)=O)cc1 (configuration not stated),"activity, negative = inhibition",[12]; parasite line A,11.2%
same,"activity, negative = inhibition",[12]; parasite line B,8.46%
C[C@@H]1CCC2[C@@H](C)[C@@H](O)O[C@@H]3O[C@@]4(C)CC[C@@H]1[C@@]23OO4 (some centres not stated),Potency,[12]; parasite line A,1.4 nM (active)
same,Potency,[12]; parasite line B,1.8 nM (active)
O=C1C(=O)c2ncccc2-c2cccnc21,Potency,[12]; parasite line A,891 nM (active)
same,Potency,[12]; parasite line B,1120 nM (active)
CN1C(=O)CN2CCc3ccccc3C2c2cc(Cl)ccc21 (configuration not stated),"activity, negative = inhibition",[12]; parasite line A,-10.8%
same,"activity, negative = inhibition",[12]; parasite line B,-17.4%
O=C(COc1ccc(Cl)cc1)OCCNC12CC3CC(CC(C3)C1)C2,"activity, negative = inhibition",[12]; parasite line A,9.51%
same,"activity, negative = inhibition",[12]; parasite line B,10.7%
